# Test results as given in PubChem BioAssay (NCI).
# This is part of a sample that, as a whole, favours compounds with a hit. Of some 83,000 tested, about 20% had one in any assay.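 Testing used 96-well plates and a 48-hour single-concentration exposure. Example: -40 means 40% of the starting cells died.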 A number with no mark means an inactive call. The source made the active and inactive calls. The calls were made as follows: active = growth percent below 10; inactive = the rest.
# Test system: HL-60(TB) leukemia
# Assay: NCI-60 one-dose screen, 48 h (100 = growth as untreated, 0 = no growth, -100 = all killed)
# Conditions: 10 µM unless noted
row,Structure (SMILES),growth
1,CC1(C)CCC(C)(C)NC(=S)N1,89.3%
2,CN1C(=O)N(C)C2C1NN=c1s/c(=C\c3ccccc3F)c(=O)n12 (stereo not given),-46.5% (active)
3,COc1ccc(CCNc2nc(SC)nc(-c3cccc([N+](=O)[O-])c3)c2C#N)cc1OC,120%
4,S=C(SSC(=S)N1CCOCC1)N1CCOCC1,98%
5,O=C(N/N=C/c1ccccc1O)c1ccccc1,11.4%
6,O=C(Nc1ccc(-n2ccc3c(NC(=O)c4ccccc4)nccc32)cc1)c1ccc(Cl)c(C(F)(F)F)c1,25.7%
7,O=C(COc1ccc(/C=C2\Oc3ccccc3C2=O)cc1)Nc1nc2ccccc2s1,-68.9% (active)
8,COc1cc(Nc2ncnc(Nc3ccc4c(n3)NC(=O)C(C)(C)O4)n2)cc(OC)c1OC,46.8%
9,NCCNc1ccc([N+](=O)[O-])cc1,91.9%
10,CC1(c2ccccc2)NC(=O)N(NC(=O)CSc2nc(-c3cccs3)nc3ccccc23)C1=O (stereo not given),91.6%
11,N#Cc1c(-c2cccc(F)c2)cc(-c2cccnc2)[nH]c1=O,98%
12,Nc1c(S(=O)(=O)O)cc2c3c(cccc13)C(=O)OC2=O,134%
13,O=C(/C=C/c1ccc2ccccc2c1)Nc1ncc(Cc2ccccc2)s1,94.4%
14,O=C(CCl)NCCNc1nccc(Nc2ccc(S(=O)(=O)Nc3ccccn3)cc2)n1,10.2%
15,CC1(C)CCC[C@]23C(=O)O[C@](O)(C(=O)C4=C[C@@](C)(/C=C/CCCc5ccc6ccc7cccc8ccc5c6c78)CC[C@@]42O)[C@@H]13,-18.3% (active)
16,O=C(CNC(=O)c1cccc2ccccc12)Nc1ccccc1Oc1cccc(O)c1,-24.1% [5 µM] (active)
17,CC1(C)CCC(=NNC(N)=S)CC1,109%
18,Oc1ccc(-c2nc3ccc4[nH]ncc4c3c3c2CCCC3)c2cccnc12,-8.83% (active)
19,Cc1cc(N2CCN(CC(=O)Nc3ccc4c(ccn4Cc4ccccc4)c3)CC2)nc(N2CCCCCC2)n1,12.1%
20,CN(C)c1ncnc2c1cnn2C,108%

row,Structure (SMILES),growth
1,CC(=O)c1ccc(Cc2ccc(C(C)=O)s2)s1,86.5%
2,C=C1CCC2C(C)(COC(=O)CC)C(OC(=O)CC)CCC2(C)C1C/C=C1/C(=O)OCC1OC(=O)CC (stereo not given),-43.8% (active)
3,CC1(C)CC[C@]2(C(=O)OC(=O)[C@]34CCC(C)(C)C[C@@H]3C3=CC[C@@H]5[C@@]6(C)CCC(=O)C(C)(C)[C@@H]6CC[C@@]5(C)[C@]3(C)CC4)CC[C@]3(C)C(=CC[C@@H]4[C@@]5(C)CCC(=O)C(C)(C)[C@@H]5CC[C@]43C)[C@H]2C1,6.37% [100 µM] (active)
4,COc1cc(NS(C)(=O)=O)ccc1Nc1c2ccc(Cl)cc2nc2c(OC)cccc12,-30.1% (active)
5,O=C(O)c1cn(C2CC2)c2cc(N3CCN(C(=O)/C=C/c4ccc(Cl)cc4)CC3)c(F)cc2c1=O,60.4%
6,COc1cc(/C=C\C(=O)O)ccc1OCc1ccccc1,122%
7,C=CC(=O)N(C)[C@H]1C[C@H]2OC(C)(C1OC)n1c3ccccc3c3c4c(c5c6ccccc6n2c5c31)C(=O)NC4 (stereo not given in full),-11.2% (active)
8,Nc1ccc(/C=N/Nc2ccnc3c(N)cccc23)c2cccnc12,-60.4% (active)
9,COc1ccc(C(O)c2cc3c(N)c(C(=O)Nc4cccc(OC)c4)sc3nc2C)cc1 (stereo not given),-55.9% (active)
10,COc1ccc(C(=O)COc2ccc(/C=C3\COc4ccc(OC)cc4C3=O)cc2)cc1,59.4%
11,Cc1csc(C#Cc2cncc(O)c2)n1,110%
12,C/C(=N\Nc1ccc2ccccc2n1)c1ccccn1,-39% (active)
13,COc1ccc(-c2nc3ncccn3c2-c2nnc(-c3ccsc3C)o2)cc1,92.5%
14,C=C(C)C1CCC2(C(=O)O)CCC3(C)C(CCC4C5(C)CCC(OC(=O)NCc6ccccc6)C(C)(C)C5CCC43C)C12 (stereo not given),23%
15,O=[N+]([O-])c1cccc(N=Cc2ccc3c(c2)OCO3)c1,98.5%
16,CC1=C(CCC(C)NCc2ccc(OCCCN3CCCCC3)cc2)C(C)(C)CCC1 (stereo not given),-68.7% (active)
17,Cc1ccc(S(=O)(=O)N2CCN(C(=O)CSc3nc4ccc(C)cc4[nH]3)CC2)cc1,-1.47% (active)
18,COc1cc(CNC(=O)CCCC/C=C/C(C)C)ccc1OCc1cn(-c2cccc([N+](=O)[O-])c2)nn1,109%
19,CCN(CC)CCCC(C)Nc1ccc2ccc(Cl)cc2n1 (stereo not given),101%
20,COCCCC/C(=N\OCCN)c1ccc(C(F)(F)F)cc1,122%
